Experimental data published in PubChem BioAssay AID778 (Sanford-Burnham Center for Chemical Genomics, 2007).
Screen size: about 96,000 compounds; about 20,000 (21%) were called active. These entries were drawn from the full list. A number with no mark means an inactive call.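 How the source made its calls: active means CYP2C19 inhibition above a set limit at 5 µM in the primary screen (cut at about 50% in these data); inactive means the rest.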

target: Cytochrome P450 2C19 (Homo sapiens) (UniProt P33261); assay: blockers of cytochrome P450 2C19 activity – biochemical, luminescence, ADME assay, primary screen (AID 778); conditions: CYP2C19 Supersomes, luciferin-H EGE luminescence, 30 min; at 5 µM; stronger effect = higher value;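 further: plate controls were negative control wells for no effect and 2.5 mM tranylcypromine positive control for full effect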
Sequence (P33261 whole entry, looked up): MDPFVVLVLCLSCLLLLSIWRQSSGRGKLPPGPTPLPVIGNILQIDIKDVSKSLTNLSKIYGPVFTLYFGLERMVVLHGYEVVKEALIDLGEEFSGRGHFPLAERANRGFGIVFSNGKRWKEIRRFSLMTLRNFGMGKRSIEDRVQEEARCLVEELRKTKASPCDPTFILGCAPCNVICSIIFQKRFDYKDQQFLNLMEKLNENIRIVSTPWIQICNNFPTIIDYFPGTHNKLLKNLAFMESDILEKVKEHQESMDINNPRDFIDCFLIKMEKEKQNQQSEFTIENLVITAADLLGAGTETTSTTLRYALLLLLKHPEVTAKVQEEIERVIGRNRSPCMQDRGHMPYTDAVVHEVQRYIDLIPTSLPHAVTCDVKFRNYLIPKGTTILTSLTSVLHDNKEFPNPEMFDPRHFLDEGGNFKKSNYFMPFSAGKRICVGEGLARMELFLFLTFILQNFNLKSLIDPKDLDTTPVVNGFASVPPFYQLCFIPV

Row | SMILES | inhibition
1 | CC(Oc1ccc(-c2ccccc2)c(F)c1)c1ccn(S(=O)(=O)c2cccc3ccccc23)n1 (configuration not stated) | 25%
2 | CCC(=O)NC(=Nc1nc2ccccc2s1)NC(=O)CC | -0.9%
3 | CC1CC2=C(CC1/C=N/NC(N)=S)C(C)(C)CCC2 (configuration not stated) | 30.6%
4 | Cc1cccc(-n2c(N)cc(=O)nc2SC(C)C(=O)NC2CCCCC2)c1 (configuration not stated) | 12.9%
5 | O=C1C=C(NCCNc2c(F)c(F)c(CO)c(F)c2F)CCC1 | 4.9%
6 | O=C(CSc1nnc(Cn2cnc3ccccc32)o1)c1ccccc1 | 6.9%
7 | N#CCSc1nc2c(c(=O)n1Cc1ccccc1)C1(CCCC1)Cc1ccccc1-2 | -19%
8 | COC(=O)C(C(=O)Nc1cccc(C)n1)C1CCCCCC1 (configuration not stated) | 80.7% (active)
9 | CC1(C)CC(=O)C(C=NCc2cccnc2)=C(O)C1 | 14.2%
10 | O=C(NC1CCCCC1)n1c(=O)oc2cc(S(=O)(=O)N3CCCCC3)ccc21 | 6.9%
11 | CCOc1ccccc1C1CC(c2ccc(Cl)cc2)Nc2nc(N)nn21 (configuration not stated) | 90.2% (active)
12 | CCNc1nc(SCCOc2ccccc2)nc(N(C)C)n1 | 12.3%
13 | CC(=O)c1cccc(NC(=O)C2CCCN2S(=O)(=O)c2cccc3nsnc23)c1 (configuration not stated) | 22.5%
14 | Cc1cc(C(=O)OC(C)C(=O)Nc2cccc(S(=O)(=O)N3CCOCC3)c2)c(C)o1 (configuration not stated) | 96.4% (active)
15 | Cc1cc2nc(-c3ccc(NC(=O)c4cccnc4)cc3)oc2cc1C | -3.8%
16 | CC(=O)N1CCN(c2ccc(NCc3ccc(C(C)C)cc3)cc2)CC1 | 50.5% (active)
17 | CCOC(=O)c1sc2nc(CSCC(=O)OCc3ccc(C(=O)OC)o3)[nH]c(=O)c2c1C | 52.7% (active)
18 | O=C(NCCCN1CCN(C2CCCCC2)CC1)Nc1ccccc1C(F)(F)F | -6.6%
19 | CC1OC2C(OC1C)N(S(C)(=O)=O)CCN2S(C)(=O)=O (configuration not stated) | -4.8%
20 | CC(C)OC(=O)C(C#N)c1nc2ccccc2nc1N1CCN(Cc2ccc3c(c2)OCO3)CC1 (configuration not stated) | 2.4%
21 | COCCCNC(=O)Cn1cc(C(=O)C2CC2)c2ccccc21 | 32.1%
22 | Cc1ccsc1-c1nc(CSCC(=O)NCCN2CCCC2)c(C)o1 | 1.6%
23 | Cc1cccc(C)c1NC(=O)c1ccc(CN2CCc3ccccc3C2)cc1 | -19.5%
24 | O=C(O)C1CC(=O)N(Cc2cccnc2)C1 (configuration not stated) | -2.1%
25 | CCC1CCCCN1CCNC(=O)c1[nH]c(C)c(C(C)=O)c1C (configuration not stated) | 2.4%

Row | SMILES | inhibition
26 | CN=C1SC(C(=O)O)CC(=O)N1C (configuration not stated) | -3.4%
27 | CCSc1nnc(NC(=O)Cc2ccccc2OC)s1 | 36.5%
28 | O=C(Cn1cnc2c(cnn2-c2ccccc2)c1=O)NCc1ccccc1 | -10.8%
29 | Cc1cccc(N2CCN(S(=O)(=O)c3ccc4[nH]c(=O)c(=O)[nH]c4c3)CC2C)c1 (configuration not stated) | 19.7%
30 | COc1ccc(C(=S)Nc2ccccc2)cc1 | 65.2% (active)
31 | Cc1ccccc1S(=O)(=O)Cc1ccc(C(=O)NCCN2CCCCC2C)o1 (configuration not stated) | 4.1%
32 | Nc1ccccc1SCc1cc([N+](=O)[O-])cc2c1OCOC2 | 19.4%
33 | COc1cc2[nH]c(=S)n(CCN3CCCCC3C)c(=O)c2cc1OC (configuration not stated) | -5.5%
34 | Cc1onc(-c2ccccc2Cl)c1C(=O)NCCn1ccc2ccccc21 | 83.5% (active)
35 | Cc1nn2c(c1-c1ccccc1)N=C(c1ccco1)CC2c1ccccc1 (configuration not stated) | 66.2% (active)
36 | O=C(Nc1ccccc1)c1ccc2nsnc2c1 | 18.4%
37 | COc1cc(C2CC(=O)N3CN(Cc4ccccc4)CSC3=C2C#N)ccc1OCc1ccccc1 (configuration not stated) | 33%
38 | CCOC(=O)c1[nH]c(C)c(C(=O)OCC(=O)N2c3ccccc3CC2C)c1C (configuration not stated) | 0.9%
39 | CC1(C)Oc2ccc3ccc(=O)oc3c2/C(=C/NCCO)C1=O | -7.3%
40 | CCCNC(=O)c1ccccc1NC(=O)CSCc1ccc(OC)cc1 | 45.7%
41 | COc1ccc(-n2ncc3c(N4CCCc5ccccc54)ncnc32)cc1 | 12.3%
42 | CCn1c(Cc2ccccc2)nnc1SCC(=O)Nc1ccccc1 | 74% (active)
43 | O=C(CN1CCN(C2CCCCC2)CC1)Nc1ccccc1N1CCCCC1 | 1.2%
44 | CCOC(=O)C(=O)Nc1nc(-c2ccccc2)c(CC)s1 | 3.5%
45 | OCCNCCCCOc1ccccc1F | -2.2%
46 | CC(=O)NC1CC2CCCC(C1)N2CC(=O)Nc1ccccc1 (configuration not stated) | 11.5%
47 | Cc1ccc(C(=O)NC2CCN(C(=O)N3CCOCC3)CC2)cc1 | -1.3%
48 | O=C(Cc1ccc(S(=O)(=O)N2CCOCC2)s1)NCCC(c1ccccc1)c1ccccc1 | 41.9%
49 | CCCCCCc1cc2cc(-c3nnc(-c4ccccc4)o3)c(=O)oc2cc1O | 27.4%
50 | CC1(C)NC(=O)N(CCCCSc2ccc(Cl)cc2)C1=O | 87.5% (active)

Row | SMILES | inhibition
51 | O=C(NCc1ccco1)c1nc(-c2ccccc2)n(-c2ccccc2)n1 | 25.6%
52 | Cc1ccc(-c2c3c(=O)n(C)c(=O)n(C)c3cn2-c2ccccc2O)cc1 | 19%
53 | COC(=O)C(C)N(C#N)c1nc(C)nc(C)n1 (configuration not stated) | 15.2%
54 | O=C(O)CCC(=O)N(Cc1cccs1)Cc1cccs1 | -5.7%
55 | CC(C)n1c(C(O)c2ccccc2)nc2ccccc21 (configuration not stated) | 67.7% (active)
56 | C[C@H](NC(=O)OC(C)(C)C)c1nnc(SCC(=O)Nc2ccc(Br)cc2)o1 | 62.5% (active)
57 | Cc1ccc(OCC(O)CN2CCN(CC(O)COc3ccc(C)cc3Cl)CC2)c(Cl)c1 (configuration not stated) | -5.7%
58 | Cn1c2ccccc2c2c(C(=O)N3CCN(c4ccc(F)cc4)CC3)cn(C3CCCC3)c(=O)c21 | 85.8% (active)
59 | COc1ccc(C(=O)Nc2cc(C)ccc2NC(=O)COc2ccccc2)cc1 | 17%
60 | O=C(NC(C(=O)NCCN1CCOCC1)C12CC3CC(CC(C3)C1)C2)C1CCCCC1 (configuration not stated) | -0.8%
61 | CC1(C)CN=C(N2CCN(c3ncnc4sc5c(c34)CCCC5)CC2)S1 | 32%
62 | CCCCOc1ccc(C(=O)NCc2ccncc2)cc1 | 76.1% (active)
63 | CCOC(=O)CSc1nnc(-c2cccc(Br)c2)o1 | 28.9%
64 | O=C(C1CCCO1)N(Cc1ccccc1)c1ccccc1 (configuration not stated) | 0%
65 | O=C(c1ccco1)N1CCN(C(=O)C2CCCN(S(=O)(=O)c3cccc4nsnc34)C2)CC1 (configuration not stated) | 1.6%
66 | COc1ccc(-c2noc(-c3cccc(OC)c3OC)n2)cc1OC | 22.7%
67 | COC(=O)c1ccc2c(=O)n(CC3CCCO3)c(=S)[nH]c2c1 (configuration not stated) | -6.3%
68 | O=C(CCn1c(SCC(=O)c2ccccc2)nc2ccccc2c1=O)NCc1ccc(F)cc1 | 60.5% (active)
69 | COC(=O)C1CCN(CC(N)=O)CC1 | -8.8%
70 | CC(c1ccccc1)n1c(NCCCn2ccnc2)nc2c1c(=O)[nH]c(=O)n2C (configuration not stated) | 55.9% (active)
71 | CCOC(=O)N1CCN(C(=O)c2cn(C)c3ccc(S(=O)(=O)N4CCCC4)cc3c2=O)CC1 | -12.6%
72 | CCc1ccc2nc3sc(C(=O)Nc4nnc(CC)s4)c(N)c3cc2c1 | 39.6%
73 | CC(=O)c1c(C)c[nH]c1C | -14.8%
74 | O=C(Nc1ccccc1F)c1cc(S(=O)(=O)N2CCCCC2)cs1 | 62% (active)
75 | CCCOc1ccc(N2C(=O)CC(N(CCc3ccc(S(N)(=O)=O)cc3)C(C)=O)C2=O)cc1 (configuration not stated) | -16.6%

Row | SMILES | inhibition
76 | CCOC(=O)CSc1nnc(NC(=O)c2cccc(S(=O)(=O)N3CCCCC3)c2)s1 | 7.4%
77 | O=S(=O)(NCc1cccnc1)c1ccc(Br)s1 | 60.4% (active)
78 | CCOC(=O)C1CCN(C(=O)C2CCN(S(=O)(=O)N3CCCC3)CC2)CC1 | 10.9%
79 | CCCOC(=O)Cc1c(O)c2ccccc2[nH]c1=O | -12.3%
80 | O=C(Nc1cccc(Cl)c1)Nc1nnc(-c2ccccc2)o1 | 12.7%
81 | Cc1nnc(SCC(=O)NCCOc2ccc(Cl)cc2)n1-c1ccccc1 | 95.6% (active)
82 | CC(C)Nc1nc(N(c2ccccc2)c2ccccc2)nc(-n2ccnc2)n1 | 39.2%
83 | COc1cc(/C=N/O)cc(Br)c1OCc1cccc(Cl)c1 | 4.4%
84 | Cc1cc(NC(=O)COc2ccc(Cl)cc2Cl)n(CCC#N)n1 | 99.1% (active)
85 | Cc1ccc(S(=O)(=O)NCCN2CCOCC2)cc1C | 24.8%
86 | O=C(NCCCCc1ccccc1)C1CC(c2ccc([N+](=O)[O-])cc2)=NO1 (configuration not stated) | 9.5%
87 | Cc1ccc(NC(=O)C2CC(c3ccc(F)cc3)=NO2)cc1 (configuration not stated) | 28.2%
88 | CCn1nnc(NC(=O)c2c(OC)cccc2OC)n1 | -17.4%
89 | Nn1c(SCC(=O)NC(=O)NC2CCCC2)nnc1-c1ccccc1F | 27.9%
90 | O=C(c1ccc(CN2CCOCC2)cc1)N1CCN(c2ccccc2F)CC1 | 9.5%
91 | COc1ccc(CCNC(=O)CSc2nc(C)nc3c2oc2ccccc23)cc1OC | -3.9%
92 | Cc1cccc(OCc2nnc(SCC(=O)N3CCN(C(=O)c4ccco4)CC3)n2C)c1C | 1.1%
93 | Cc1nnc(SCC(=O)NC(=O)NC2CCCC2)n1N | 3.5%
94 | COCCCNC(=O)C1CC(=O)N(CCc2ccccc2)C1 (configuration not stated) | -3.4%
95 | CN(NC(=O)c1ccccc1)c1nc2ccccc2nc1C(F)(F)F | 35.4%
96 | CN1CCCN(S(=O)(=O)c2ccc3c(c2)OCCO3)CC1 | -1.5%
97 | CSc1nc(O)c(Cc2ccccc2)c(=O)[nH]1 | 26.1%
